# Experimental data from PubChem BioAssay AID651871 (Sanford-Burnham Center for Chemical Genomics, 2012).
# Tested on: HL-1
# Assay: protection of cardiomyocytes from stress damage, SAR follow-up, cell-based, panel, H9c2 and HL-1, ATP luminescence, set 2 (AID 651871);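 note: cells exposed to stressor for 2 h before ATP readout; reference of the scale not given here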
# Conditions: H9c2/HL-1 cardiomyocytes, 2-deoxyglucose stress, with 2-deoxyglucose, run 10, at 19.8 µM (top of the series)
smiles,measurement,value
COc1ccc2c(c1OC)C(=O)N1c3ccccc3C(=O)N(Cc3cccc(Cl)c3Cl)C21 (stereo unspecified),activity (protection/inhibition),33.5%
